Reference: PubChem BioAssay (NCATS)
Activity calls are given as the source filed them. Cut-off read from the data, not from the text of the source: active = potency below about 10 µM; inactive = the rest.

What follows are compounds tested against Lysosomal acid glucosylceramidase (Homo sapiens) (UniProt P04062) (assay: Glucocerebrosidase-p2 (AID 348)). Settings: purified GBA, blue fluorogenic substrate, 40 min.
Source text: Beta-glucocerebrosidase catalyzes the hydrolysis of beta-glucocerebroside to glucose and ceramide. The inherited deficiency of beta-glucocerebrosidase results in Gaucher disease, which is characterized by a wide variety of symptoms including hepatosplenomegaly, anemia, thrombocytopenia, bony lesions and bone marrow infiltration with characteristic storage cells, known as Gaucher cells. There are also forms of the disorder affecting the central nervous system. Patients with the same genotypes can manifest with diverse clinical presentations and it is believed that improper folding and trafficking of beta-glucocerbrosidase may contribute to the phenotypes observed.
Low molecular weight molecules, acting as chaperones, may potentially restore trafficking of misfolded beta-glucocerebrosidase from the endoplasmic reticulum to the lysosomes, thereby enhancing functional lysosomal beta-glucocerebrosidase activity.
Using normal beta-glucocerebrosidase, an assay was developed to screen for small molecule inhibitors that could potentially act as molecular chaperones on the mutant forms [developed with NIH investigator Dr. Ellen Sidransky#s laboratory]. Two pro-fluorescent substrates were chosen for two screens against a small molecule library. One beta-glucocerebrosidase assay used Resorufin beta-D-Glucopyranoside (Marker Gene Technology Inc.), generating a red fluorescent product. The second assay used […] fluorescent product. The Km for the Resorufin beta-D-Glucopyranoside and Fluorescein di-beta-D-Glucopyranoside were determined to be 71.2 uM and 855 uM, respectively. The IC50 values of Conduritol B Epoxide, a known glucocerebrosidase inhibitor, were determined to be 87.5 uM and 117 uM, respectively. The use of two difference pro-fluorescent substrates in the screens helped to eliminate false positives. All compounds were screened in a titration series resulting in AC50s (e.g., IC50s or EC50s). Data normalization and AC50 calculations were accomplished using GeneData software.
NCGC Assay Protocol Summary
Both enzyme and substrate were diluted in buffer composed of 50mM citric acid/KH2PO4, 10mM sodium taurocholate and 0.01% tween-20 at pH 5.9. The final concentration of the enzyme was 0.2 nM in both assays. The compound library was titrated in 7 to 15 concentrations for the primary screens with a final concentration ranging from 0.6 nM to 50 uM. This particular assay protocol is for the "blue" substrate, and it was performed in 1536-well plate format as follows:
Blue fluorescence substrate assay:
1 uL substrate (final concentration of 80 uM)
Incubate at room temperature (RT) for 40 minutes
3 uL stop solution (1 M NaOH and 1 M glycine in water)
Read the plate in Viewlux plate reader (Ex=365(10) and Em=440(10)).
Potency is the fitted concentration of half-maximal effect.

Sequence of Lysosomal acid glucosylceramidase (Homo sapiens) (P04062 whole entry, looked up): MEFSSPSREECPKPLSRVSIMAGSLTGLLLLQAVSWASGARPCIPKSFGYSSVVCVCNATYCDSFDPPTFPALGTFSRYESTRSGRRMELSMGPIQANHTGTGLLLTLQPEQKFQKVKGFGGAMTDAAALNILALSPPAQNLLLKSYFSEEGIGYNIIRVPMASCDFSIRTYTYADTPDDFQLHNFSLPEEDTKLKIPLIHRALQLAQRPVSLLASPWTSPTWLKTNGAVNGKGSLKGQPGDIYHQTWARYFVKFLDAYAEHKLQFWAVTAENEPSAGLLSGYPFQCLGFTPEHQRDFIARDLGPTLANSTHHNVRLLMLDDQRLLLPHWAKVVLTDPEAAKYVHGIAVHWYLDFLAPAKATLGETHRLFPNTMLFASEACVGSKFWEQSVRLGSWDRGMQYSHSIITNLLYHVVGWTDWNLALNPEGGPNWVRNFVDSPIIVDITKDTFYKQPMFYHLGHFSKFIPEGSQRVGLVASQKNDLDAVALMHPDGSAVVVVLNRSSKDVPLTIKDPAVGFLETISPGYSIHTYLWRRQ

Potency, inactive:
COc1ccc(-c2nc3cnc(Nc4cccc(OC)c4)nc3n(C[C@H]3CCCO3)c2=O)cc1 > 11.4 µM, Cn1cc(-c2nc3cnc(N4CCOCC4)nc3n(C3CC3)c2=O)c2ccccc21 > 11.4 µM, COc1ccc(-n2c(=O)c(-c3ccccc3)nc3cnc(N4CCN(C)CC4)nc32)cc1 > 11.4 µM, O=c1cnc2cnc(N3CCOCC3)nc2n1CCc1ccccc1 > 11.4 µM, COc1ccc(C(=O)N2CCC3(CCCN(Cc4ccncc4)C3)CC2)cc1 > 11.4 µM, c1cncc(CNc2ncncc2-c2ccc3c(c2)OCO3)c1 > 11.4 µM, O=C(Oc1ccccc1)N1CCC2(CC1)CCN(c1ncccn1)CC2 > 11.4 µM, CNc1ccnc(-c2ccccc2C(F)(F)F)n1 > 11.4 µM, COC(=O)N1CCC2(CC1)CN(c1ccccn1)C2 > 11.4 µM, COc1ccc(-n2c(=O)c(-c3ccc(F)cc3)nc3cnc(N4CCOCC4)nc32)cc1 > 11.4 µM, O=S(=O)(c1ccccc1)N1CCC2(CC1)CN(c1ncccn1)C2 > 11.4 µM, CC(C)NC(=O)N1CC[C@@]2(CCCN(C(=O)c3cc(C(F)(F)F)cc(C(F)(F)F)c3)C2)C1 > 11.4 µM, CN(C)c1ncc2ncc(=O)n(C3CC3)c2n1 > 11.4 µM, CN(C)Cc1ccccc1-c1nc(NC2CCNCC2)c2ccccc2n1 > 11.4 µM, CN(C)Cc1ccccc1-c1nc(N2CCOCC2)c2ccccc2n1 > 11.4 µM, CCNc1ncc2nc(C)c(=O)n(Cc3ccc(F)cc3)c2n1 > 11.4 µM, COc1ccc(NC(=O)N2CCC3(CC2)CCN(S(=O)(=O)c2ccccc2)CC3)cc1 > 11.4 µM, COCCn1c(=O)c(-c2ccc(F)cc2)nc2cnc(N3CCOCC3)nc21 > 11.4 µM, COc1ccc(CNc2ncncc2-c2cccnc2)c(OC)c1 > 11.4 µM, CC(C)NC(=O)N1CCC2(CC1)CCN(C(=O)c1ccncc1)CC2 > 11.4 µM, O=c1cnc2cnc(N3CCNCC3)nc2n1Cc1cccs1 > 11.4 µM, O=c1c(-c2ccc(F)cc2)nc2cnc(Oc3cccc(Cl)c3)nc2n1C1CC1 > 11.4 µM, Cc1cnc(CNc2cc(-c3cccc(NS(C)(=O)=O)c3)ncn2)cn1 > 11.4 µM, COc1ccccc1CNc1nc(-c2c(C)noc2C)nc2ccccc12 > 11.4 µM, COCC(=O)N1CCC2(CC1)CCN(C(=O)Nc1cccc(F)c1)CC2 > 11.4 µM, CN(C)c1nc(-c2ccoc2)nc2ccccc12 > 11.4 µM, COc1ccccc1CNc1ncncc1-c1ccoc1 > 11.4 µM, COCCn1c(=O)c(-c2ccc(Cl)cc2)nc2cnc(Nc3ccccc3)nc21 > 11.4 µM, CS(=O)(=O)N1CCC[C@@]2(CCN(C(=O)Nc3cccc(F)c3)C2)C1 > 11.4 µM, COc1cccc(Cn2c(=O)c(-c3cccs3)nc3cnc(N(C)C)nc32)c1 > 11.4 µM, COCCNc1ccnc(-c2cccc(NS(C)(=O)=O)c2)n1 > 11.4 µM, Cn1cccc1C(=O)N1CCC[C@@]2(CCN(c3ccccn3)C2)C1 > 11.4 µM, c1ccc(CNc2ccnc(-c3ccoc3)n2)cc1 > 11.4 µM, COc1ccc(-c2nc3cnc(N4CCOCC4)nc3n(C3CC3)c2=O)cc1 > 11.4 µM, O=c1c(-c2cccs2)nc2cnc(N3CCOCC3)nc2n1-c1ccccc1 > 11.4 µM, COc1cccc(-c2nc(NCc3ccccc3)c3ccccc3n2)c1 > 11.4 µM, O=C(c1cc(C(F)(F)F)cc(C(F)(F)F)c1)N1CCC[C@@]2(CCN(Cc3ccncc3)C2)C1 > 11.4 µM, COc1ncc2nc(-c3cc(F)cc(F)c3)c(=O)n(CCC#N)c2n1 > 11.4 µM, Cc1noc(C)c1-c1ccc2ncnc(NC3CCNCC3)c2c1 > 11.4 µM, O=C(c1ccncc1)N1CCC[C@@]2(CCN(c3ccccn3)C2)C1 > 11.4 µM
